In the supplement of paper PMC7726561:

Target: HLA-C*04:01
Experiment: thermal melting temperature (Tm) of peptide-HLA complex; higher = more thermostable pHLA complex
Method in brief: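 C1R-A*02:01 or C1R-B*07:02 cell lysates, at 5 × 10^7 cell equivalents per replicate, were heated in triplicate for 10 min at 37–73 °C, cooled on ice and immunoprecipitated overnight at 4 °C with W6/32–protein A sepharose. Peptides were acid-eluted, spiked with iRT peptides and quantified by DIA-MS, and their peak areas were iRT-normalised, outlier-corrected and given as median fold-change relative to 37 °C. Tm is defined as the transition midpoint of a logistic sigmoid fitted by least squares. Only fits with R^2 > 0.85 were accepted.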

Sequence | thermal melting temperature (C1R-A*02:01) | thermal melting temperature (C1R-B*07:02)
YYEEQHPEL | 48.6 °C | 47 °C
LYDVPANSM | 51.1 °C | 57.6 °C
IYDSVKVYF | 56.8 °C | 57 °C
KFDDGAVFL | 60.9 °C | 60.4 °C
TFDDIVHSF | 54.2 °C | 55.3 °C
LYDPVISKL | 56.9 °C | 57.3 °C
FYDPDVGNF | 50.9 °C | 51.2 °C
KYDPNVYSI | 50.6 °C | 55.2 °C
FFDEESYSL | 45 °C | 43.7 °C
TFDPVTKVL | 51.4 °C | 51.5 °C
IYDKFIAQL | 52.5 °C | 54.5 °C
AFDEAIAEL | 58.4 °C | 62.7 °C
TFDVAPSRL | 52.3 °C | 52.4 °C
LFDKSINEF | 56.3 °C | 57.2 °C
IWDVSVNSV | 50.8 °C | 58.7 °C
IWEPLAVKL | 47.3 °C | 47.2 °C
SYMEVPTYL | 54.8 °C | 61 °C
HWDPQEVTL | 58.9 °C | 57.7 °C
